This passage reports composite z-score and z-score results from PubChem BioAssay.

Assay [1] has as its system Wnt5a (protein binding on small-molecule microarray). The experiment in a line: Wnt5a binders on small-molecule microarray, primary screen, biophysical, 635/667 nm fluorescence (AID 1142).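 Further: fluorescence read at 667 nm with signal to noise per printed feature.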 To be noted: 635 nm fluorescence, higher = more signal.
Assay [2] is described as follows: cell viability in Huh7 cells, primary screen, cytotoxicity control for HCV replication inhibitor project, CellTiter-Glo luminescence, basal, 48 h (AID 1143).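 Further: Huh7 hepatoma cells carrying a hepatitis C replication reporter with no stimulus; test concentration not given here.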 The following applies: Huh7 HCV replicon, higher = more signal, called active from +8 up or from −8 down.
Assay [3] is described as follows: CREB reporter modulators without forskolin, primary screen, cell-based, PC12, CRE-LacZ reporter, unstimulated (AID 1145). The following applies: no forskolin, luminescence, 4.5 h, higher = more signal, called active from +8 up or from −8 down.
The nature of assay [4]: CREB reporter modulators under forskolin, primary screen, cell-based, PC12, CRE-LacZ reporter, forskolin-stimulated (AID 1146).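 Further: PC12 cells with 6xCRE LacZ reporter stimulated by forskolin 10 µM; beta-galactosidase reporter signal reflecting CREB driven transcription.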 The following applies: luminescence, 4.5 h, higher = more signal, called active from +8 up or from −8 down.
Assay [5] has as its target Streptavidin (Streptomyces avidinii) (UniProt P22629). The experiment in a line: streptavidin binders on small-molecule microarray, primary screen, artefact control for SMM compound annotation, biophysical, 635/667 nm fluorescence (AID 1147).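 Further: signal reflects streptavidin binding to arrayed compounds as a control protein.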 The following applies: streptavidin binding, higher = more signal.
The nature of assay [6]: small-molecule binders of probe aInhba, primary screen, biochemical, small-molecule microarray, 635/667 nm fluorescence (AID 1148).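 Further: score merges 667nm spot fluorescence with signal-to-noise for antibody binding to printed compounds.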 To be noted: higher = more signal.
Assay [7] has as its target Torsin-1A (Homo sapiens) (UniProt O14656). The experiment in a line: torsin A binders from cell lysate, primary screen, small-molecule microarray, wild-type, 635/667 nm (AID 1149). To be noted: COS7 hTOR1A-WT lysate, 635 nm fluorescence, higher = more signal.
The target is the same in assay [8]. The experiment in a line: small-molecule binders of mutant TOR1A in lysate, primary screen, cell lysate, small-molecule microarray, COS7 lysate, 635/667 nm fluorescence (AID 1150).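 Further: score pools 667 nm emission and signal to noise measuring lysate protein binding.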 To be noted: COS7 hTOR1A mutant lysate, 635 nm fluorescence, higher = more signal.
Assay [9] has as its system Sonic hedgehog protein (Shh). As to the kind of experiment: small-molecule binders of Shh protein, primary screen, biochemical, small-molecule microarray, 635/667 nm fluorescence (AID 1151).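 Further: Shh protein binding to compounds spotted on small-molecule microarray slides; score combines spot fluorescence intensity with signal-to-noise across triplicate slides.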 To be noted: small-molecule microarray binding, 635 nm fluorescence; higher = more signal.
A short description of assay [10]: E. coli DRC41 culture turbidity changes, primary screen, E. coli filamentation inducer project, strain DRC41, OD650, 48 h (AID 1152).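 Further: E. coli MC1000 strain DRC41 lacking acrAB efflux pump and sulA.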 The following applies: E. coli DRC41 (acrAB sulA), higher = more signal, called active from +8 up or from −8 down.
The nature of assay [11]: small-molecule binders of probe aLefty1, primary screen, biochemical, small-molecule microarray, 635/667 nm fluorescence (AID 1153).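 Further: score merges spot fluorescence with signal-to-noise ratio from the scanned slide images.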 To be noted: higher = more signal.
Assay [12] is described as follows: PSAC antagonists in infected red cells, primary screen, cell-based, P. falciparum Indochina, OD700, 1 h (AID 1154). To be noted: P. falciparum Indochina infected RBC osmotic lysis, higher = more signal, called active from +8 up or from −8 down.
The nature of assay [13]: PSAC antagonists in infected red cells, primary screen, cell-based, P. falciparum Indochina, OD700, 2 h (AID 1155).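 Further: lysis reports solute entry through the parasite surface anion channel PSAC; channel blockers reduce lysis of infected cells.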 To be noted: P. falciparum Indochina infected erythrocytes, osmotic lysis OD700; higher = more signal, called active from +8 up or from −8 down.
The nature of assay [14]: osmotic lysis modulators in infected erythrocytes, primary screen, PSAC antagonist project, cell-based, P. falciparum Indochina, OD700, 3 h (AID 1156). The following applies: higher = more signal, called active from +8 up or from −8 down.
Assay [15] can be described thus: PSAC antagonists in infected red cells, primary screen, cell-based, P. falciparum Indochina, OD700, 18 h (AID 1157). To be noted: P. falciparum Indochina infected erythrocytes, osmotic lysis OD700, 18 h; higher = more signal, called active from +8 up or from −8 down.
Assay [16] can be described thus: modulators of S6 phosphorylation in cells, primary screen, cell-based, A549, cytoblot, luminescence, serum-stimulated (AID 1158).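 Further: serum-stimulated A549 lung adenocarcinoma cells; signal is phosphorylated S6 detected by cytoblot immunostaining with HRP secondary.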 The following applies: A549 phospho-S6 cytoblot, 5 h, higher = more signal.
In assay [17] the target is NADPH oxidase 2 (Homo sapiens) (UniProt P04839). The experiment in a line: NOX2-dependent H2O2 signal modulators, primary screen, NOX inhibitor project, cell-based, HEK293-NOX2, PMA-stimulated, Amplex Red fluorescence (AID 1159). Further: test concentration not given here. The following applies: 45 min, higher = more signal, called active from +8 up or from −8 down.
Assay [18] concerns the target NADPH oxidase 4 (Homo sapiens) (UniProt Q9NPH5). The experiment in a line: NOX4-dependent H2O2 signal modulators, primary screen, NOX inhibitor project, cell-based, HEK293-NOX4, tetracycline-induced, Amplex Red fluorescence (AID 1160). To be noted: 45 min, higher = more signal, called active from +8 up or from −8 down.
In assay [19] the target is NADPH oxidase 5 (Homo sapiens) (UniProt Q96PH1). As to the kind of experiment: NOX5-dependent H2O2 signal modulators, primary screen, NOX inhibitor project, cell-based, HEK293-NOX5, Amplex Red fluorescence (AID 1161). The following applies: HEK293-NOX5, ionomycin, 45 min, higher = more signal.
A short description of assay [20]: A549 cell viability effects, profiling panel, calcein-AM fluorescence, 48 h, basal (AID 1162). Further: test concentration not given here. To be noted: higher = more signal.

Activity calls are given as the source filed them.

Sequence of NADPH oxidase 2 (Homo sapiens) (P04839 whole entry, looked up): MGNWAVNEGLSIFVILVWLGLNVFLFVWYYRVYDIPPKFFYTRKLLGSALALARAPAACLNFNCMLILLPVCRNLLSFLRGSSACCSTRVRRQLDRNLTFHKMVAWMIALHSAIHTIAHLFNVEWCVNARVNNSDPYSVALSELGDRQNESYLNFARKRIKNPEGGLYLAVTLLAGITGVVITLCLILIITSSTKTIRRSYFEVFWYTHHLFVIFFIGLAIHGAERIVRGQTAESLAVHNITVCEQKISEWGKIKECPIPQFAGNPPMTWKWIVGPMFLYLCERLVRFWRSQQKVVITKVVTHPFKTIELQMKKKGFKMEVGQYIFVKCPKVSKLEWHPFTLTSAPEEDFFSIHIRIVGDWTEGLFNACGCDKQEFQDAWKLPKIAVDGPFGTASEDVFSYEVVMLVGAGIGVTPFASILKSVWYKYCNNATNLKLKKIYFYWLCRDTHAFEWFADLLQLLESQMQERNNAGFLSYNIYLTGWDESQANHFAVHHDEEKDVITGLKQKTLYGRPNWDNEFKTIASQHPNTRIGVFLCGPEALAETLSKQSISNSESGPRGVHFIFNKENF
Sequence of Streptavidin (Streptomyces avidinii) (P22629 whole entry, looked up): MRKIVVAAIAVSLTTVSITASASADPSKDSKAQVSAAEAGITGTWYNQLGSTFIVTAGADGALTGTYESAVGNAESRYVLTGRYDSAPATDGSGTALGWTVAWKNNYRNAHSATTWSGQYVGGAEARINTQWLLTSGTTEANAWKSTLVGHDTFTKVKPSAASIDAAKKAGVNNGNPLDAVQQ
Sequence of NADPH oxidase 4 (Homo sapiens) (Q9NPH5 whole entry, looked up): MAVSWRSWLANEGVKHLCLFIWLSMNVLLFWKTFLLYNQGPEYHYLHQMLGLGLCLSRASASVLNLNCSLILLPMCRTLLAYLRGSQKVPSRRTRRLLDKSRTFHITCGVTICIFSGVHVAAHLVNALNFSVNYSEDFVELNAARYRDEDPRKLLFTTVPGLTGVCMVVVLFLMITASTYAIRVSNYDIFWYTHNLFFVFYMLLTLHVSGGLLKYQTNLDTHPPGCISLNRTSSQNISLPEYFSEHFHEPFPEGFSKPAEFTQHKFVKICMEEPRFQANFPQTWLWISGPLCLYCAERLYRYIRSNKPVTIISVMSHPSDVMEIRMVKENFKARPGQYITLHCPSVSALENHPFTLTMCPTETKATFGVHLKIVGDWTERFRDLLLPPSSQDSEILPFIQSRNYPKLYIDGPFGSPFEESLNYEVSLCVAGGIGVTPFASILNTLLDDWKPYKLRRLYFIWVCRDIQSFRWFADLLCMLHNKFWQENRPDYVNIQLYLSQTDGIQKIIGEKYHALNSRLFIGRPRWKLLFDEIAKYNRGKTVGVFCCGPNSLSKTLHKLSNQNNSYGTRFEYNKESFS
Sequence of NADPH oxidase 5 (Homo sapiens) (Q96PH1 whole entry, looked up): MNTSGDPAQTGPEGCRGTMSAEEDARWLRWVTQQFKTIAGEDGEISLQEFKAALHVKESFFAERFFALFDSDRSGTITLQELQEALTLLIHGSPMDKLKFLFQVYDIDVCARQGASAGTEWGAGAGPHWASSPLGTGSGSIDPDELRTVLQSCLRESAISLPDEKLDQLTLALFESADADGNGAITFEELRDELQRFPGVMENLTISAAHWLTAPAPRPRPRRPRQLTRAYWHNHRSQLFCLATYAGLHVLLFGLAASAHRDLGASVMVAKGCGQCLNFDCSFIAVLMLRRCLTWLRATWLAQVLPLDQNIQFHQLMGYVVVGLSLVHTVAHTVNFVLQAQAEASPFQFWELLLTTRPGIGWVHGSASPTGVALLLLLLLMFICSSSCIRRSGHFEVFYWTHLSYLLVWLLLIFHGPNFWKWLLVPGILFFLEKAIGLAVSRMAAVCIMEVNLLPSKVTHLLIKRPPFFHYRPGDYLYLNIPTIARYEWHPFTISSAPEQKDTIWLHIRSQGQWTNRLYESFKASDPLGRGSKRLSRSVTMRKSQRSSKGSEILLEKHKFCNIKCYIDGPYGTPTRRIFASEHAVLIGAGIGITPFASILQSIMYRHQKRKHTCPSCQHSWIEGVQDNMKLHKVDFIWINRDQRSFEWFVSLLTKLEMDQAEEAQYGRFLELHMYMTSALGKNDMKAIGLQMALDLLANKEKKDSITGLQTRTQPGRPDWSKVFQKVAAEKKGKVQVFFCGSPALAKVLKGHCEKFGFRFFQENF
Sequence of Torsin-1A (Homo sapiens) (O14656 whole entry, looked up): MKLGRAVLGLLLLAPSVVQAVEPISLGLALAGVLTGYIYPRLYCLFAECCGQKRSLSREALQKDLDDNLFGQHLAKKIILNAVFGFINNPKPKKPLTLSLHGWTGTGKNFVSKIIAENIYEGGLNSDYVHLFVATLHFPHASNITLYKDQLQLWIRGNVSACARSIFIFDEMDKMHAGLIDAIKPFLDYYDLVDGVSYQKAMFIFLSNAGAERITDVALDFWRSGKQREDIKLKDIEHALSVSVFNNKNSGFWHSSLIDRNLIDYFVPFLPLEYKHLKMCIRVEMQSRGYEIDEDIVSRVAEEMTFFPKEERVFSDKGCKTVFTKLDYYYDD

As to `COc1ccc(C#Cc2ccc3c(c2)[C@]2(C(=O)N3)[C@H](c3ccc(O)cc3)N3[C@H](c4ccccc4)[C@H](c4ccccc4)OC(=O)[C@H]3[C@@H]2C(=O)N2CCN(c3ncccn3)CC2)cc1`, the composite z-score in assay [1] turned out to be 0.167; in [5], 1.13; in assay [6], 0.18; with Torsin-1A (Homo sapiens) [7], 0.246; in the assay with Torsin-1A (Homo sapiens) [8], 0.923; in assay [9], 0.262. For the same molecule, in assay [11], the composite z-score was determined as 0.312. Further, the z-score in assay [2] was -1.76 (inactive); in [3], 0.478 (inactive); in assay [4], 0.708 (inactive); in assay [10], 1.77 (inactive); in assay [12] it was 1.28 (inactive); in assay [13], 0.22 (inactive). Also, the z-score in assay [14] is 1.19 (inactive); in assay [15], 0.564 (inactive); in assay [16], 0.26; in [17], 0.393 (inactive); in [18], 0.0458 (inactive); in assay [19] it was 1.21. Also, the z-score in assay [20] was 0.214.

`Cc1ccc(S[C@]2(C(=O)NCC(C)C)CC(=O)N(C(C)C)[C@@H]2c2ccc(CO)cc2)cc1`: the composite z-score in [1] is 0.114; in [5], -1.13; in [6] it was 0.0464; with Torsin-1A (Homo sapiens) [7], 0.234; with Torsin-1A (Homo sapiens) [8] it was 0.0167; in assay [9], -0.305. In [11], this molecule displayed a composite z-score of -0.191. Besides, the z-score in [2] was -4.95 (inactive); in assay [3] it was 0.182 (inactive); in assay [4] it was -0.838 (inactive); in assay [10], 2.67 (inactive); in [12], 1.73 (inactive); in [13], -0.147 (inactive). Further, the z-score is -0.651 (inactive) in [14]; -1.54 (inactive) in assay [15]; 3.27 in assay [16]; 0.827 (inactive) in [17]; -0.881 (inactive) in [18]; 0.137 in assay [19]. For the same molecule, the z-score in assay [20] is -0.0169.

Take `CCOC(=O)C[C@H]1[C@H](OC(=O)Cc2ccc3c(c2)OCO3)[C@@H](NC(=O)c2ccc3ccccc3c2)c2cc(OCCCO)ccc2N1C(=O)c1ccc2ccccc2n1`: the composite z-score in assay [1] is 0.0364; in assay [5], 0.398; in [6], 0.219; with Torsin-1A (Homo sapiens) [7], 0.0253; in the assay with Torsin-1A (Homo sapiens) [8] it was 0.107; in assay [9] it was 0.555. Also, in assay [11], the composite z-score stood at 0.169. For the same molecule, the z-score in assay [2] is -2.81 (inactive); in [3] it was 7.41 (inactive); in assay [4], -1.37 (inactive); in assay [10], 0.869 (inactive); in assay [12], 11.8 (active); in assay [13] it was 1.44 (inactive). In addition, the z-score in [14] was -0.859 (inactive); in assay [15], 0.0679 (inactive); in [16] it was 1.49; in [17], 0.0194 (inactive); in assay [18] it was -0.0398 (inactive); in assay [19], -3.84. In addition, the z-score in [20] was 3.85.

Consider `COc1ccc([Si](C)(C)[C@H]2[C@H](CC(=O)N(CCO)Cc3ccccc3)O[C@@]3(C(=O)N(Cc4ccc(N5CCOC5=O)cc4)c4ccccc43)[C@@H]2C)cc1`, for which the composite z-score in [1] was -0.0226; in [5], 0.295; in assay [6], 0.0111; with Torsin-1A (Homo sapiens) [7] it was 0.442; with Torsin-1A (Homo sapiens) [8], 0.0957; in [9], 1.73. Further, the composite z-score in assay [11] is -0.123. In addition, the z-score in [2] is -2.42 (inactive); in [3] it was 1.05 (inactive); in assay [4], -0.871 (inactive); in assay [10], 1.22 (inactive); in [12], 25.1 (active); in assay [13], 14.5 (active). The z-score in assay [14] was -0.084 (inactive); in assay [15], 2.17 (inactive); in assay [16], -0.141; in assay [17], 0.815 (inactive); in assay [18], -0.23 (inactive); in [19] it was 1.34. In addition, the z-score in assay [20] was -0.832.
